This is part of a sample that, as a whole, favours compounds with a hit. Of some 79,000 tested, about 15% had one in any assay. Values without a mark were called inactive. Calls of active or inactive are those of the source. Cut-off read from the data, not from the text of the source: active = growth inhibition above about 70%; inactive = the rest. Where a SMILES comes first, the peptide text is derived from it. The star is where a group is joined. Trt = c1ccc(C(c2ccccc2)(c2ccccc2)*)cc1; Cbz = O=C(OCc1ccccc1)*

A short description of this experiment: NCI Yeast Anticancer Drug Screen. Data for the bub3 strain (AID 167). Conditions: S. cerevisiae bub3 mutant strain, at 50.0 µM, hits give high values. In short, it runs like this: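 Readout: yeast growth inhibition, expressed relative to vehicle-only wells. The test organism is a mutant strain from a panel with lesions in DNA repair or checkpoint genes.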
In the case of `N=C(N)SCCC(=O)O`, the growth inhibition is 17.4%.

For `COC(=O)C(CO)NC(=O)C(CSC(c1ccccc1)(c1ccccc1)c1ccccc1)NC(=O)OCc1ccccc1` (stereo not given) (Cbz-Cys(Trt)-Ser-OMe; configuration not given here), the growth inhibition is 67.2%. Then `CC1(C)N=C(N)N=C(N)N1c1cccc(OCCCOc2ccc([N+](=O)[O-])cc2)c1`, with -7.8%; and `CCN(CC)CCN(CC)CC(=O)Nc1ccccc1Cl`, with -3.6%; and `O=c1[nH]c(N2CCN(c3ccccc3)CC2)nc2cc3ccccc3cc12`, with -5.15%. Then `c1ccc(-c2cnc(C3CCCCC3)o2)cc1`, with 17.1%; and `C[N+](C)(C)C=Nc1cccc2c1CCCC2`, with 6.05%.

For the compound `COc1ncnc2c(NC3OC(CO)C(O)C3O)ncnc12` (stereo not given), the growth inhibition is -9.2%.

`Cn1c2cc(Cl)c(Cl)cc2nc2cc3c(cc21)c(Cl)c(=O)c1cc2cc(Cl)c(Cl)cc2cc13`: the growth inhibition is -2.85%. With `CN1C=C([N+](=O)[O-])C(N2CCOCC2)C1N1CCOCC1` (stereo not given) the figure was -26.6%. With `O=C1NCC(c2ccccc2)(C2CC2)O1` (stereo not given) the figure was 5.1%; with `CCOC(=O)c1noc(Oc2ccc(Cl)cc2Cl)n1`, -9.3%; with `CCCN(CCC)C(=S)S`, 23.2%. Then `CSc1ncnc2c1ccn2C1OC(COP(=O)(O)O)C(O)C1O` (stereo not given), with -37%; and `O=C(O)c1c(Br)c(Br)c(Br)c(Br)c1C(=O)Nc1ccc([N+](=O)[O-])cc1`, with 3.15%. As for `Cc1ccc(N2C(=O)CSC2=S)cc1F`, the growth inhibition is 5.6%. Regarding `Cc1ccc(C#N)c2c1CCC2`, the growth inhibition is -13%. Take `CCOC(=O)/C=C/C(=O)OCC`: the growth inhibition is 6.65%. With `COc1ccc(C(=O)C(CO)Oc2ccccc2OC)cc1OC` (stereo not given) the figure was -13.5%. Consider `O=C(O)CCC(=O)Nc1cc(C(F)(F)F)ccc1Cl`, for which the growth inhibition is 14.8%. With `Clc1ccc(OCc2nnc3n2N=C(c2ccc(Br)cc2)CS3)cc1` the figure was -5%; with `CC(C)C(=O)C(F)(F)F`, 28.6%; with `O=C(OC1C#CCSCC#C/C=C\1)c1ccc2c(c1)C(=O)c1ccccc1C2=O` (stereo not given), -16.9%.

On to `Cc1ccc2c(c1)Nc1ccccc1P2(=O)O`, for which the growth inhibition was 14.3%.

On to `NC(=O)SCC(=O)Nc1ccc2cccc3c2c1CC3`, for which the growth inhibition was 74.3% (active).

For the compound `CC1=CCC(CC(=O)O)C1(C)C` (stereo not given), the growth inhibition is 6.55%. With `O=C(NC(c1ccccc1)C(O)c1ccccc1)C(Cl)Cl` (stereo not given), the growth inhibition is -0.75%.

On to `O=C1c2ccccc2C(=O)c2c1cc1c(c2O)OCO1`, for which the growth inhibition is -38%. With `CCCCCCCCCCCCC(F)C(=O)OCC1OC(n2cc(C)c(=O)[nH]c2=O)CC1N=[N+]=[N-]` (stereo not given) the figure was 10.7%; with `CN1C(C)(C)NC(=S)C1(C)C`, 1.65%. Consider `NC(=S)N/N=C(\CCC(=O)Nc1ccccc1[N+](=O)[O-])CC(=O)c1ccco1`, for which the growth inhibition was -19.8%. Then `CC(C)(C)CC(C)(C)NS(=O)(=O)NC(C)(C)CC(C)(C)C`, with 1.45%.

As for `O=C(O)c1cccc(Br)c1[N+](=O)[O-]`, the growth inhibition is -8.1%. With `CC(=O)NC(CSCN(C)c1nc(N(C)C)nc(N(C)C)n1)C(=O)O` (stereo not given) the figure was 8.2%; with `CN(C)CC1CCCCCCCCCC(CN(C)C)C1=O` (stereo not given), -21.4%; with `CCCCCCC(=O)C(=O)O`, 18.9%.

With `[N-]=[N+]=NC1(Cc2ccccc2)C(=O)Nc2ccccc2C1=O` (stereo not given), the growth inhibition is -5.65%. Then `O=C(O)CCC1COc2ccccc2O1` (stereo not given), with -14%; and `O=C1NC(=O)C(F)(F)C1(F)F`, with 0.25%.

As for `CC1(C)C/C(=C\c2ccc([N+](=O)[O-])cc2)C(=O)c2ccccc21`, the growth inhibition was 76.5% (active).

The values above are taken from PubChem BioAssay (NCI).
